What all share (test): NCI-60 one-dose screen, 48 h (100 = growth as untreated, 0 = no growth, -100 = all killed)
Assay [1] has as its system SK-MEL-2 melanoma. The conditions noted are these: 10 µM unless noted.
Assay [2] relates to EKVX NSCLC. As to conditions: 10 µM unless noted.
For assay [3], the system named is SN12C renal. The conditions noted are these: 10 µM unless noted.
Assay [4] deals with UO-31 renal. The conditions noted are these: 10 µM unless noted.
The test system of assay [5] is TK-10 renal. The conditions noted are these: 10 µM unless noted.
The test system of assay [6] is ACHN renal. The conditions noted are these: 10 µM unless noted.
The test system of assay [7] is CAKI-1 renal. As to conditions: 10 µM unless noted.
Assay [8] concerns A498 renal. The conditions noted are these: 10 µM unless noted.
For assay [9], the system named is CCRF-CEM leukemia. As to conditions: 10 µM unless noted.
The subject of assay [10] is MOLT-4 leukemia. As to conditions: 10 µM unless noted.
In assay [11] the test system is RPMI-8226 leukemia. The conditions noted are these: 10 µM unless noted.
Assay [12] has as its system OVCAR-8 ovarian. The conditions noted are these: 10 µM unless noted.
Assay [13] relates to OVCAR-5 ovarian. The conditions noted are these: 10 µM unless noted.
For assay [14], the system named is OVCAR-4 ovarian. The conditions noted are these: 10 µM unless noted.
The test system of assay [15] is SK-OV-3 ovarian. As to conditions: 10 µM unless noted.
Assay [16] concerns IGROV1 ovarian. As to conditions: 10 µM unless noted.
Assay [17] deals with OVCAR-3 ovarian. The conditions noted are these: 10 µM unless noted.
The subject of assay [18] is HS 578T breast. The conditions noted are these: 10 µM.
For assay [19], the system named is NCI/ADR-RES ovarian. The conditions noted are these: 10 µM unless noted.
The test system of assay [20] is SR leukemia. As to conditions: 10 µM unless noted.

Compounds without any hit were thinned out: in the full panel of roughly 83,000, 20% have a hit.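 The endpoint reported here, percent growth, reads 100 for growth as untreated, 0 for no net growth and -100 for all cells dead.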 Unmarked numbers belong to inactive results. Activity calls are given as the source filed them. Rule for the calls: active = growth percent below 10; inactive = the rest.

`COCCn1c(Nc2ccc(C(=O)NO)cc2)nc2ccccc21`: the growth was 39.6% in [1]; 56.5% in assay [2]; 66.3% in [3]; 50.3% in assay [4]; 26.7% in [5]; 57.1% in assay [6]. Further, the growth is 47.3% in assay [7]; 84.2% in [8]; 48.5% in [9]; 33.4% in assay [10]; 44% in assay [11]; 37.3% in [12]. The growth in [13] is 47.4%; in assay [14] it was 72.2%; in assay [15], 49.2%; in assay [16], 57.5%; in assay [17], 83.5%; in [18], 80.7%. For the same molecule, the growth in assay [19] is -9.22% (active).
Take `F`: the growth was -27.7% [6.87 mM] (active) in [1]; -14.8% [6.87 mM] (active) in assay [2]; 27% [6.87 mM] in [3]; 12% [6.87 mM] in assay [4]; 4.45% [6.87 mM] (active) in [5]; 23.6% [6.87 mM] in [6]. In addition, the growth in assay [7] was 28.9% [6.87 mM]; in [8], -28.8% [6.87 mM] (active); in [9] it was 29.9% [6.87 mM]; in [10] it was 23.5% [6.87 mM]; in [11], 22.4% [6.87 mM]; in assay [12], 30% [6.87 mM]. Besides, the growth in assay [13] is 10.6% [6.87 mM]; in assay [14], 76.2% [6.87 mM]; in assay [15] it was 8.2% [6.87 mM] (active); in assay [16] it was 53.5% [6.87 mM]; in [17] it was 71.5% [6.87 mM]; in assay [19] it was 8.42% [6.87 mM] (active).
On to `O=C1C=CC(=O)N1c1cccc(N2C(=O)C=CC2=O)c1`, for which the growth was 111% in assay [1]; 95.6% in [2]; 106% in [3]; 28.4% in assay [4]; 33.1% in assay [5]; -26% (active) in [6]. Moreover, the growth in [7] is 37.3%; in [8], 111%; in assay [9], -22.3% (active); in assay [10] it was 103%; in assay [11], 91.7%; in assay [12], 106%. The growth in [13] is 102%; in [14], 98.1%; in assay [16], 111%; in assay [17], 66.4%; in [18] it was 114%; in [19] it was 110%.
With `Cc1ccc(/C=C/C(=N/N=C(N)N)c2ccccc2)cc1`, the growth in assay [1] is 49.3%; in assay [2], 35.4%; in [3], 34.3%; in assay [4] it was 21.7%; in assay [5], 44%; in assay [6] it was 48.5%. Moreover, the growth was 16.4% in assay [7]; -5.04% (active) in [8]; 25.2% in assay [9]; 24% in [10]; -9.62% (active) in [20]; 11.1% in assay [11]. The growth is 24.6% in assay [12]; 54.4% in assay [13]; 9.84% (active) in assay [15]; 43.1% in assay [16]; -28.6% (active) in assay [17]; 35.2% in assay [19].
With `COc1cc(C)c2c(=O)c3c(oc2c1)C(=O)c1c(O)c(OC)cc(O)c1C3=O`, the growth in [1] is -25.7% (active); in [2], 32.6%; in [3] it was 16.8%; in assay [4], 0.808% (active); in [5] it was 23.8%; in assay [6], 0.624% (active). Also, the growth is 12.6% in assay [7]; 89% in [8]; 10.4% in assay [9]; 16.3% in [10]; 15.7% in assay [20]; -8.23% (active) in assay [11]. Moreover, the growth in assay [13] is -4.74% (active); in assay [14] it was 1.77% (active); in assay [17], 5% (active); in [18], 35%; in [19], 5.56% (active).
Regarding `O=[N+]([O-])c1ccccc1CN1CCCCC1`, the growth was 100% in assay [1]; 86.8% in [2]; 105% in [3]; 89.4% in assay [4]; 121% in assay [5]; 113% in assay [6]. The growth in assay [7] is 108%; in [8] it was 99.5%; in assay [9], 85.4%; in assay [10], 115%; in assay [11] it was 109%; in [12], 108%. Further, the growth in assay [13] was 102%; in assay [14], 114%; in assay [15], 127%; in assay [16] it was 114%; in assay [17], 109%; in assay [18] it was 118%. For the same molecule, the growth in assay [19] is 104%.
For `CCN(CC)c1ccc(C(=N)c2ccc(N(C)C)cc2)cc1`, the growth in assay [1] was -4.95% (active); in assay [2], 15.2%; in [3], 24.8%; in assay [4], 8.99% (active); in [5] it was 31.4%; in assay [6] it was 30.1%. Besides, the growth in [7] is -19.9% (active); in assay [8] it was -20.1% (active); in assay [9] it was 21.7%; in assay [10], 17.7%; in assay [11], 6.17% (active); in assay [12], 11.9%. In addition, the growth is 16.8% in assay [13]; 21.4% in assay [14]; 14.4% in assay [15]; -12.6% (active) in [17]; -31% (active) in assay [18]; -31.1% (active) in assay [19].
On to `C=CCOc1c(Br)cc(Br)cc1Br`, for which the growth is 69.3% in assay [1]; 64% in assay [2]; 62.9% in assay [3]; 28.2% in assay [4]; 102% in assay [5]; 48.7% in assay [6]. Also, the growth in assay [7] was 76.5%; in [8], 55.9%; in assay [9] it was 43.6%; in [10], 64.6%; in [20], 34.8%; in assay [11], 38.7%. The growth in assay [12] is 74.3%; in assay [14], 63.4%; in [15] it was 64.9%; in assay [16], 30%; in assay [18], 42.2%; in [19], 63.7%.
For `N#Cc1nc(-c2cccc(Br)c2)cc(-c2ccc(Nc3nc(N4CCCCC4)nc(N4CCCCC4)n3)cc2)c1N`, the growth in assay [1] was -10.7% (active); in assay [2], 5.85% (active); in assay [3] it was 16.7%; in assay [4] it was -78.8% (active); in assay [5], -87.8% (active); in assay [6] it was -96.3% (active). Further, the growth in assay [8] was -20% (active); in [9] it was 11.4%; in [10] it was 8.61% (active); in [20], 11.9%; in [11], -0.0335% (active); in assay [12], 12.2%. The growth in assay [13] is 9.23% (active); in assay [14], -53.8% (active); in assay [15] it was 87.4%; in assay [16], -45.4% (active); in assay [17] it was -76.6% (active); in assay [18], 6.14% (active). Moreover, the growth in assay [19] is 24.3%.

The record behind these values is PubChem BioAssay (NCI).
